These results are taken from PubChem BioAssay (Tox21).

Several values for one entry are separate records, joined by “and”; a condition that tells them apart may be missing. Equal entries are not always repeated. Results filed as inconclusive are left out. Some compounds were tested as several samples or in several runs, with calls that do not always agree. Activity calls are given as the source filed them. Calls come from the whole dose curve; as a rule, active = well fitted inhibition curve with a large enough effect in the signal ratio in the repeat runs; inconclusive = weak or mixed curves, or effect the other way; inactive = flat fitted curve, though single readings scatter; the % refers to the signal ratio.
% is set by controls: 0 for no effect and ±100 for the full control effect; potency is the fitted concentration of half-maximal effect.

The nature of the experiment: qHTS assay for small molecule disruptors of the mitochondrial membrane potential (AID 720635). The note with it: HepG2 mitochondrial membrane potential, Mito-MPS dye ratio; series mostly up to 83.2 µM; ratio activity, negative = MMP loss: at the top concentration. From the text: U.S. Tox21 Program National Center for Advancing Translational Sciences [NCATS] NIH Chemical Genomics Center [NCGC] U.S. Environmental Protection Agency [EPA] National Institutes of Environmental Health Sciences [NIEHS] National Toxicology Program [NTP] U.S. Food and Drug Administration [FDA] Tox21 Assay Overview: Mitochondrial membrane potential (MMP), one of the parameters for mitochondrial function, is generated by mitochondrial electron transport chain that creates an electrochemical gradient by a series of redox reactions. This gradient drives the synthesis of ATP, a crucial molecule for various cellular processes. Measuring MMP in living cells is commonly used to assess the effect of chemicals on mitochondrial function. […] The dye accumulates in the mitochondria of healthy cells as aggregates, with red fluorescence. The mitochondrial potential collapses and the dye can no longer accumulate in the mitochondria and remains in the cytoplasm in monomers, with green fluorescence.
Tox21 Assay Protocol Summary: 2,000 HepG2 cells in 5 uL/well were dispensed into black, clear-bottom 1536-well plates using a Multidrop Combi (Thermo Scientific) dispenser. The assay plates were incubated overnight at 37C to allow cells to attach to the wells, followed by the transfer of 23 nL compound or DMSO vehicle by a pin tool (Kalypsys). The plates were incubated for 1 hr at 37C and 5% CO2, followed by the addition of 5 uL of 2X Mito-MPS dye (BD Biosciences) into each well using Flying Reagent Dispenser (Aurora Discovery) and then following 30 min incubation at 37C. Fluorescence intensity (490nm excitation and 535nm emission for monomers; and 540nm excitation and 590nm emissions for aggregates) was measured using an Envision plate reader.
On the technique in general: qHTS replaces the single test concentration by a dilution series.
As to `OCC(CO)(CBr)CBr`, the Potency entry is “inactive”.

For the molecule `CCCCC(CC)CO` (stereo not given), the “ratio activity, negative = MMP loss” value is 4.97% (inactive). On to `Cc1cccc(O)c1`, for which the Potency entry was “inactive”. As for `O=C(O)CC(C(=O)O)C(CC(=O)O)C(=O)O` (stereo not given), the “ratio activity, negative = MMP loss” value was 10.4% (inactive). `O=C(O)[C@H](O)[C@@H](O)[C@H](O)[C@H](O)CO`: the Potency result is “inactive”. Same read-out and setting: to `CCCSc1ccc2nc(NC(=O)OC)[nH]c2c1` belongs 4.52 µM (active) and 12.2 µM (active). For the molecule `Cc1occc(=O)c1O`, the Potency entry was “inactive”. Consider `CC(=O)c1ccccc1`, for which the “ratio activity, negative = MMP loss” value is 13.3% [at 95.3 µM] (inactive). Turning to `CC1=CC(=O)NS(=O)(=O)O1`, the Potency result is “inactive”.

Consider `c1ccc2scnc2c1`, for which the Potency entry was “inactive”.

Regarding `CCCC(C)=O`, the Potency result was “inactive”.

As to `CCC(O)OCCCOC` (stereo not given), the “ratio activity, negative = MMP loss” value was 8.29% [at 95.3 µM] (inactive). For the molecule `CC(=O)CC(=O)Nc1ccccc1C`, the “ratio activity, negative = MMP loss” value was 10.3% [at 95.3 µM] (inactive).

Take `CN(C)CCC(c1ccc(Cl)cc1)c1ccccn1` (stereo not given): the “ratio activity, negative = MMP loss” value is 20.1% (inactive). Turning to `c1ccc(OCCOc2ccccc2)cc1`, the Potency was 24.3 µM (active).

As for `ON=C1CCCCC1`, the Potency entry is “inactive”. Take `CC(O)COCC(C)O` (stereo not given): the “ratio activity, negative = MMP loss” value was 8.81% (inactive). On the same count and under the same terms, to `CC(c1cc2ccccc2s1)N(O)C(N)=O` (stereo not given) belongs -5.25% (inactive); to `C=C(C)C(=O)OCCOCCOCCOC(=O)C(=C)C`, 13.3% (inactive). Consider `CCC(O)OC(O)CC` (stereo not given), for which the Potency result is “inactive”.

Take `C[Si](O[Si](C)(C)C)O[Si](C)(C)C`: the Potency entry was “inactive”. For `COS(C)(=O)=O`, the “ratio activity, negative = MMP loss” value was 7.91% [at 95.3 µM] (inactive). For the molecule `Cc1cccnc1`, the Potency result is “inactive”. Take `O=c1[nH]c(=O)n([C@H]2CCCO2)cc1F`: the “ratio activity, negative = MMP loss” value was -14.9% (inactive). For `Nc1ccccc1[N+](=O)[O-]`, the Potency is 48.6 µM (active). Still for that read-out and setting: the result for `FC(F)(F)c1ccc(Cl)c(Cl)c1` reads “inactive”. Take `COc1ccc2cc([C@H](C)C(=O)O)ccc2c1`: the “ratio activity, negative = MMP loss” value was 8.38% [at 39.1 µM] (inactive). For the molecule `CCCCCCCCCCCCc1ccccc1`, the Potency result is “inactive”. Turning to `O=c1[nH]nnc2ccccc12`, the Potency result was “inactive”. Still for that read-out and setting: the result for `C=C(C)C(=O)Nc1ccc(Cl)c(Cl)c1` reads 19.5 µM (active) and 30.5 µM (active). `C#CCN(C)Cc1ccccc1`: the “ratio activity, negative = MMP loss” value was -10.1% [at 39.1 µM] (inactive). For the molecule `O=C1CCC(N2C(=O)c3ccccc3C2=O)C(=O)N1` (stereo not given), the Potency result was “inactive”. `CCCCC(CC)COC(=O)C(C#N)=C(c1ccccc1)c1ccccc1` (stereo not given): the Potency was 27.3 µM (active). With `C#C[C@]1(O)CC[C@H]2[C@@H]3CCC4=CC(=O)CC[C@@H]4[C@H]3CC[C@@]21C`, the “ratio activity, negative = MMP loss” value is 7.04% (inactive). Still for that read-out and setting: the result for `Cc1ccc2oc(=O)ccc2c1` reads 0.551% [at 95.3 µM] (inactive); that for `CCCCCOC(C)=O`, 16.4% [at 95.3 µM] (inactive). As to `COc1ccc(Nc2ccccc2)c(C)c1`, the Potency result was “inactive and 48.6 µM (active)”.

For `O=C(O)c1ccc(C(=O)O)cc1`, the “ratio activity, negative = MMP loss” value is -3.33% (inactive). The same measure, in the same setting: the result for `COc1cc(Cc2cnc(N)nc2N)cc(OC)c1OC` reads 29.7% (inactive). Turning to `O=S1(=O)CC=CC1`, the Potency entry was “inactive”.
